The campaign covered roughly 380,000 compounds. About 4,000 (1.1%) were called active. Roughly 3% stayed inconclusive and do not appear here. This is one part of a sample in which actives are shown more often than they occur. Values without a mark were called inactive. Calls follow the shape of the dose curve; as a rule, active = well fitted activation curve with a large enough effect; inconclusive = small, poorly fitted or top-dose-only effect; inactive = no such curve, though single readings can be large or run the other way.
assay: qHTS Assay to Identify Small Molecule Activators of BRCA1 Expression; conditions: MCF7-BRCA1-FFLuc reporter, luminescence, 48 h; series mostly up to 46.1 µM; activation: at the top concentration; also: nearly all actives have a fitted effect of over 80% in size
Method in brief: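 Activators of BRCA1 expression were detected as increased firefly luciferase luminescence in engineered MCF7 cells after 48 h compound incubation. Signals were scaled to genistein 10 microM as full activation.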
Potency is read from the fitted curve at half-maximal effect.

First: COc1cncc(-c2cnc3sc(NCCc4ccccn4)nn23)c1
Second: CCOc1ccc(N2CC(C(=O)NCc3ccccn3)CC2=O)cc1 (stereo not given)
The “activation” value of the first is lower: -32.3% for the first, -0.452% for the second.

First: Cc1c(C)c(C)c(S(=O)(=O)NCCc2ccccn2)c(C)c1C
Second: O=S(=O)(NCCOc1cccc2cccnc12)c1ccc(F)cc1
The “activation” value of the first is lower: -0.0453% for the first, 9% for the second.

Compared with `CN(Cc1ccccc1)c1ncnc2onc(-c3ccc(F)cc3)c12`, `O=C(Nc1c(-c2ccc(F)cc2)nc2ccccn12)c1cccc(F)c1` is lower in “activation” value: -18.2% for the first, -21.3% for the second.

First: O=C(CC(c1ccccc1)c1ccccc1)NCC(O)c1ccc([N+](=O)[O-])cc1 (stereo not given)
Second: CC(=O)c1ccc(NC(=O)COc2ccccc2-c2nc(-c3ccccc3)no2)cc1
The “activation” value of the first is lower: -36.3% for the first, 0% for the second.

Compared with `CCCCOC(=O)Nc1nnc(CC(=O)NCc2ccccc2)s1`, `C/C(Cc1ccccc1)=N\NC(=O)CNC(=O)c1ccc2c(c1)OCCO2` is higher in “activation” value: -16.7% for the first, 21.3% for the second.

Compared with `COc1ccc2cc(CNc3ccc(OC)c(OC)c3)c(=O)n(CC(=O)Nc3ccccc3F)c2c1`, `COc1cc(C(=O)Nc2ccc(-n3c(C)nc4ccccc4c3=O)cc2)cc(OC)c1OC` is lower in “activation” value: 6.1% for the first, 4.37% for the second.

Going from `COc1cc2nc(N3CCCN(C)CC3)nc(NC(C)C)c2cc1OC` to `COc1cc2c(=O)c(S(=O)(=O)c3ccc(C(C)C)cc3)cn(Cc3ccccc3C)c2cc1OC`, the “activation” value falls from 4.14% to -43.2%.

Compared with `COc1cccc(CNC(=O)C(NS(=O)(=O)c2ccc3nc(C)sc3c2)C(C)C)c1` (stereo not given), `Cc1ccc(CNS(=O)(=O)c2ccc(C(=O)N(C)C)s2)cc1` is lower in “activation” value: 11.8% for the first, -1.32% for the second.

Compared with `CCC(C)c1ccc(NC(=O)COC(=O)C2CCCC2)cc1` (stereo not given), `CCc1ccc(NC(=O)N[C@H](C(=O)O)C(C)CC)cc1` (stereo not given in full) is lower in “activation” value: 63.6% for the first, 0% for the second.

Going from `NS(=O)(=O)c1ccc(NC(=S)N2CCCC2)cc1` to `O=C(NCc1ccc(Cl)cc1)C1CCN(S(=O)(=O)c2cccs2)CC1`, the “activation” value rises from -14.7% to -3.74%.

First: CCN(C(=O)Cn1cnc2sc(C)c(S(=O)(=O)N3CCN(c4ncccn4)CC3)c2c1=O)c1ccccc1F
Second: CCOC(=O)c1c(C)[nH]c(C)c1S(=O)(=O)N1CCCC(C(=O)NCc2ccccc2Cl)C1 (stereo not given)
The “activation” value of the first is higher: 6.29% for the first, -3.4% for the second.

Going from `COc1ccc(-c2ocnc2C(=O)Nc2ccc3c(c2)CCC3)cc1` to `COc1ccc(NC(=O)CCNS(=O)(=O)c2ccc3c(c2)CCCC(=O)N3)cc1Cl`, the “activation” value falls from 43% to 0%.

Compared with `CCOC(=O)c1c(-c2ccc(OC)cc2)oc2ccc(OCc3ccc(C(=O)OC)cc3)cc12`, `CCOC(=O)c1ccc(N2C(=O)c3n[nH]c(-c4ccco4)c3C2c2ccc(O)cc2)cc1` (stereo not given) is lower in “activation” value: 11.6% for the first, -71.7% for the second.

Going from `Cc1ccc(N2CC(C(=O)Nc3ccc(N(C)C)cc3)CC2=O)cc1Cl` (stereo not given) to `CCCNC(=O)C1CC(=O)N(c2ccc(OCC(=O)Nc3cccc(C)c3C)cc2)C1` (stereo not given), the “activation” value rises from 0.738% to 16.9%.

Going from `O=C(Nc1ccc(F)cc1F)c1cnn(-c2ccc(F)cc2)c1-n1cccc1` to `O=C(Nc1ccc(F)cc1F)c1ccc2c(=O)n3c(nc2c1)CCCCC3`, the “activation” value rises from -12.7% to 4.14%.

Compared with `CC(C)CC(=O)Nc1ccc(Cc2ccncc2)cc1`, `COc1ccc(Cn2c(C)c(C)c(C#N)c2NC(=O)Nc2ccc(F)cc2)cc1` is higher in “activation” value: -0.517% for the first, 0% for the second.

Compared with `Cc1ccccc1Nc1nn2c(=O)c3ccc(C(=O)NCCc4ccc(Cl)cc4)cc3nc2s1`, `O=C(NC1CCCCC1)c1ccc2c(c1)N(Cc1ccc(Cl)cc1)C(=O)c1ccccc1S2=O` (stereo not given) is lower in “activation” value: 1.1% for the first, -29.4% for the second.

Going from `CN(N=O)c1ccc(C=C2c3ccccc3-c3ccccc32)cc1` to `CN(C)c1ccc(C=Nc2ccc(/C=C/c3ccnc4ccccc34)cc2)cc1`, the “activation” value rises from -55.1% to 8.08%.

First: COc1ccc(S(=O)(=O)NCCSc2nnnn2-c2ccccc2)cc1
Second: O=c1cc2nc(-c3ccccc3)nc(SCCOc3ccc(Cl)cc3)n2[nH]1
The “activation” value of the first is lower: -7.8% for the first, 11.2% for the second.

Compared with `CCCNC(=O)CCc1c(C)nc2c(c(C)nn2-c2ccc(C)cc2)c1C`, `CCc1nc2c(cnn2-c2ccc(C)cc2)c(=O)n1-c1ccc(C)cc1` is lower in “activation” value: -11.4% for the first, -12.1% for the second.

First: COc1ccccc1CNC(=O)CCn1c(=O)c2ccccc2n(CC(=O)Nc2cccc(Cl)c2)c1=O
Second: Cc1ccccc1NC(=O)Cn1c(=O)n(CC2CCC(C(=O)NCCc3ccccc3)CC2)c(=O)c2ccccc21 (stereo not given)
The “activation” value of the first is lower: 0% for the first, 0.607% for the second.

Compared with `O=C1Oc2ccccc2C(=O)/C1=C/c1ccccc1O`, `O=C1N(Cc2ccccc2)c2ccc(Cl)cc2C1(O)c1c[nH]c2ccccc12` (stereo not given) is higher in “activation” value: -43.4% for the first, -30.5% for the second.

Compared with `COc1cc(/C=C2\Oc3ccc(C#Cc4ccc(O)cc4)cc3C2=O)cc(OC)c1`, `COc1cc(OC)cc(-c2nc3nc(C)c(CCC(=O)Nc4ccccc4)c(C)n3n2)c1` is higher in “activation” value: -68% for the first, 6.37% for the second.

Compared with `Cc1ccc(C)c(CN2C(=O)c3ccccc3S(=O)c3ccc(C(=O)N4CCOCC4)cc32)c1` (stereo not given), `COCCn1c(SCC(=O)c2cc(C)ccc2C)nc2cc(C(=O)NC3CCCC3)ccc2c1=O` is higher in “activation” value: -8.36% for the first, 8.48% for the second.

Going from `Cc1ccc(-c2cc(-c3coc4ccccc4c3=O)c3c(n2)-c2cc(Cl)ccc2OC3)cc1` to `Cc1ccc(S(=O)(=O)c2c(Nc3cccc(Cl)c3)sc(C(=O)c3ccc4c(c3)OCO4)c2N)cc1`, the “activation” value falls from 5.07% to -20.3%.

Going from `CN(C)CCCn1c(-c2ccc(Cl)cc2)csc1=Nc1ccccc1` to `N#Cc1ccccc1NC(=O)c1cccc(COc2ccc(Cl)cc2Cl)c1`, the “activation” value rises from -56.6% to -15.9%.

Compared with `CCOc1cccc(OCCCOc2cccc3cccnc23)c1`, `CCCCCCCNc1ccc(/C=C/c2ccnc3ccccc23)cc1` is lower in “activation” value: 24.7% for the first, -60.9% for the second.

Going from `CCOC(=O)c1cccc(NS(=O)(=O)c2cn(C)c(C)n2)c1` to `CS(=O)(=O)N1CCc2cc(C(=O)Nc3ccccc3)ccc21`, the “activation” value rises from -4.82% to 17.3%.

First: CC1(C)CC(=O)C=C(c2ccc(COC(=O)c3cc(F)cc(F)c3)cc2)C1=O
Second: CC1(C)CC(=O)C=C(c2ccccc2CO)C1=O
The “activation” value of the first is lower: -11.8% for the first, 14.4% for the second.

Compared with `COc1cc(C(=O)Nc2ccc(OCc3cc(=O)n4cc(C)sc4n3)cc2)cc(OC)c1OC`, `CCN(C(=O)c1sc2cc(OC)ccc2c1Cl)c1ccccc1` is lower in “activation” value: 5.16% for the first, -24.9% for the second.

Going from `CC1=Nc2cc(C(=O)N3CCC(C)CC3)ccc2Sc2ccc(Cl)cc21` to `O=CN1CCN(C(=O)c2ccc3c(c2)OCO3)CC1`, the “activation” value rises from -35.4% to 5.32%.

Going from `Oc1ccc(Cl)cc1C1C=C(c2ccc3c(c2)OCO3)NC(c2ccc(F)c(Br)c2)N1` (stereo not given) to `C/C(=N/NC(=S)Nc1ccccc1)c1ccc2c(c1)OCO2`, the “activation” value rises from -37.8% to 54%.

First: COc1ccc(C2CC(c3ccccc3)=NN2C(=O)c2ccc(Cl)c([N+](=O)[O-])c2)cc1 (stereo not given)
Second: COc1ccc(C2=NN(C(=O)CSc3nc(=O)n4ccc(C)cc4n3)C(c3ccc(C)cc3)C2)cc1 (stereo not given)
The “activation” value of the first is lower: -88.3% for the first, -15.3% for the second.

Going from `O=C(COC(=O)C1CC2C=CC1C2)Nc1ccccc1` (stereo not given) to `CCOC(=O)C1CCCN(CC(=O)Nc2cc(C)c3c(=O)oc4ccccc4c3n2)C1` (stereo not given), the “activation” value rises from -10.1% to 2.55%.

First: Cc1ccc(C)c(NC(=S)NNC(=S)Nc2ccc(C(C)C)cc2)c1
Second: Cc1ccc(S(=O)(=O)NCC(=O)Nc2ccc3c(c2)OCCO3)cc1
The “activation” value of the first is lower: -7.76% for the first, 0% for the second.

Compared with `OC[C@@H]1O[C@H](n2cnc3c(SCc4ccccc4)ncnc32)[C@H](O)[C@H]1O`, `CC(C)NC(=O)CSc1ccccc1C(=O)NCc1ccc2c(c1)OCO2` is lower in “activation” value: 0% for the first, -1.15% for the second.

Compared with `O=C(NCc1ccco1)c1sc2cccc(F)c2c1Cl`, `C=C1C=C(C(F)F)n2ncc(C(=O)NCCc3ccccc3OC)c2N1` is lower in “activation” value: 60.2% for the first, -8.16% for the second.

First: c1csc(-c2nnc(COc3ncnc4sccc34)o2)c1
Second: CCOc1ncccc1C(=O)Nc1ccc2c(c1)OCCO2
The “activation” value of the first is higher: -5.83% for the first, -13.2% for the second.

Compared with `CNC(=O)c1nnc(Cc2ccc(Cl)cc2)o1`, `Cc1ccc(C(=O)NNC2=Nc3cc([N+](=O)[O-])ccc3OC2)cc1` is lower in “activation” value: 27.6% for the first, -41.7% for the second.

Going from `COc1ccc(OCc2n[nH]c(=S)n2N)cc1` to `N#Cc1ccc[n+](CC(=O)c2ccc(O)c(O)c2)c1`, the “activation” value rises from 2.71% to 16.7%.

Going from `O=C(Nc1cccc(Cl)c1N1CCOCC1)c1ccc2c(c1)OCCO2` to `CC(C)(C)C1CCC(C(=O)NCC(c2cccs2)N2CCOCC2)CC1` (stereo not given), the “activation” value falls from 0.06% to -16.4%.

Compared with `CCCCC(CCCC)c1ccc(C=Nc2ccc(/C=C/c3ccnc4ccccc34)cc2)cc1`, `OCC(O)C(O)C(O)C(O)C=Nc1ccc(/C=C/c2ccnc3ccccc23)cc1` (stereo not given) is lower in “activation” value: 11% for the first, 0% for the second.

With `COc1ccc(NCCc2ccccn2)cc1` the Potency was 12.6 µM (active).
In the case of `CCCCCCOC(=O)NCC(O)c1ccccc1` (stereo not given), the Potency is reported as 2.82 µM (active).
In the case of `CCC(C)c1ccc(NC(=S)N2CCCC2)cc1` (stereo not given), the Potency is reported as 12.6 µM (active).
In the case of `COc1ccc(-c2onc3ccc(C(C)=O)cc23)cc1`, the Potency is reported as 8.91 µM (active).
In the case of `CCc1ccc(NC(=O)Nc2ccncc2)cc1`, the Potency is reported as 10 µM (active).
In the case of `CCCNC(=O)c1c(Cl)cnn1-c1ccc(C)cc1`, the Potency is reported as 10 µM (active).
For `COc1ccc2c(c1)O/C(=C\c1ccccc1O)C2=O`, the Potency was 12.6 µM (active).
For `Fc1ccccc1COc1cccc2cccnc12`, the Potency was 7.94 µM (active).
For `Cc1ccc(-c2ccc(C3=CC(=O)CC(C)(C)C3=O)cc2)cc1`, the Potency was 2.24 µM (active).
For `COc1ccc(C2=NN(C(C)=O)C(c3ccccc3)C2)cc1` (stereo not given), the Potency was 11.2 µM (active).
For `CC(C)c1ccc(NC(=S)NC2CC3C=CC2C3)cc1` (stereo not given), the Potency was 4.47 µM (active).
With `COc1ccc2c(Cl)c(C(=O)NCc3ccco3)sc2c1` the Potency was 11.2 µM (active).
In the case of `Clc1ccc(Cc2nnc(-c3cccs3)o2)cc1`, the Potency is reported as 11.2 µM (active).
With `COc1ccc(Cc2n[nH]c(=S)n2NC(=O)Nc2ccc(C)cc2)cc1` the Potency was 12.6 µM (active).
In the case of `O=C(Nc1ccccc1)c1ccc2c(c1)OCO2`, the Potency is reported as 10 µM (active).
For `Cc1ccc(C(=O)NNC(=O)c2ccc3c(c2)OCCO3)cc1`, the Potency was 6.31 µM (active).
For `CCSc1ccccc1C(=O)Nc1ccc2c(c1)OCO2`, the Potency was 11.2 µM (active).
In the case of `N#Cc1ccccc1NC(=O)c1ccc2c(c1)OCO2`, the Potency is reported as 3.16 µM (active).
With `O=C(Nc1ccccc1)c1ccc2c(c1)OCCCO2` the Potency was 12.6 µM (active).
With `O=C(NCc1csc(-c2cccs2)n1)C1CC1` the Potency was 11.2 µM (active).
For `CCCNC(=O)C1CC(=O)N(c2ccc(OCc3ccccc3)cc2)C1` (stereo not given), the Potency was 3.16 µM (active).

— PubChem BioAssay AID624202 (National Center for Advancing Translational Sciences (NCATS), 2012)
